Hit rate of the full screen: of about 360,000 compounds, about 5,000 (1.4%) were called active. Many of the other results were omitted from the sample, so actives are more common in it than they were. Values without a mark were called inactive.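 The calls were made as follows: active = inhibition of 50% or more, scaled per plate between neutral and stimulator controls; inactive = the rest.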

Usually inhibition stands for the change of the read-out against control, counted positive when it falls.

This test is described as follows: blockers of Ca2+-induced mitochondrial swelling – biochemical, isolated mouse mitochondria, absorbance, primary screen (AID 602449).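 Also: 0% = DMSO wells given calcium and 100% = 1 mM EGTA wells.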 The following applies: 30 min, at 10 µM, stronger effect = higher value.
On to `COc1ccc(CNC(=O)C(=O)N2CCC3(CC2)OCCN3S(=O)(=O)c2ccc(C)cc2)cc1`, for which the inhibition is 0.1%.

Regarding `Cc1cc2cc3n(c2nn1)N=C(Cl)CC3`, the inhibition was 0.9%.

For the molecule `O=C(NCCOc1ccccc1Cl)C(=O)Nc1ccccc1`, the inhibition is -1.3%.

On to `COCCOCCn1cnc2ccccc21`, for which the inhibition is -0.6%.

As for `CCOC(=O)N1CCN(C(=O)C2CCCN(c3ncnc4c3sc3cccc(F)c34)C2)CC1` (stereo not given), the inhibition was 20.7%.

For the molecule `COc1ccc(CNS(=O)(=O)c2cc(-c3cc(C)no3)ccc2C(C)C)cc1`, the inhibition was -0.4%.

Turning to `S=C(Nc1cccc(Cl)c1)Nc1ccc2cn[nH]c2c1`, the inhibition was 55% (active).

For `Cc1[nH]n(-c2cccc(Cl)c2)c(=O)c1-c1ccc(Cl)cc1`, the inhibition was 102% (active).

With `CC(C)=C1SC(N2CCN(c3ccc(C)c(Cl)c3)CC2)=NC1=O`, the inhibition was 2.6%.

For `COC(=O)c1ccc(OCC(O)CN(CCO)CC(O)Cn2ccc3ccccc32)cc1` (stereo not given), the inhibition is 0%.

`COC(=O)c1c(C)[nH]c(C(=O)NCCc2ccc(S(N)(=O)=O)cc2)c1C`: the inhibition was 0.1%.

For `CCOC(=O)C1C(=O)OC2(CCCC2)C1C(=O)OCC` (stereo not given), the inhibition is -1.2%.

Regarding `O=[N+]([O-])c1ccc(NS(=O)(=O)c2ccccc2)c(Cl)c1`, the inhibition is 86.7% (active).

Turning to `Cc1ccccc1C1CC(c2cccs2)=NN1S(C)(=O)=O` (stereo not given), the inhibition was -0.3%.

On to `COc1ccc(NS(=O)(=O)c2ccc(N3CCN(CCO)CC3)c([N+](=O)[O-])c2)cc1`, for which the inhibition is 2.1%.

For `CCOc1ccc(S(=O)(=O)NCCCn2ccnc2)cc1NC(C)=O`, the inhibition was -0.5%.

As to `CN(Cc1ccc(F)cc1Cl)S(=O)(=O)c1cccs1`, the inhibition is -2.3%.

For `CCCc1nc2scc(-c3ccc(C)cc3)c2c(=O)n1N`, the inhibition is 89.9% (active).

On to `O=C(/C=C(O)/C=C/c1ccc(O)cc1)/C=C/c1ccc(O)cc1`, for which the inhibition was 75.2% (active).

`Cc1cc(Cl)ccc1-c1nc(NCCN(C)C)nc2ccsc12`: the inhibition is 1.8%.

For `Cc1cc(=O)cc(C)n1-c1ccc(Cl)c(Cl)c1`, the inhibition is -0.1%.

With `CC(Oc1ccc(F)cc1)C(=O)Nc1ccccc1C(=O)NC1CC1` (stereo not given), the inhibition is -1.6%.

Regarding `CCc1nc2c(OCc3ccc(F)c(F)c3)cccn2c1N(C)C(=O)c1ccco1`, the inhibition is -2.8%.

Take `CC1CCN(C2=NC(=O)/C(=C/c3cn[nH]c3-c3ccccc3)S2)CC1`: the inhibition was 0.6%.

As for `O=C(NCCc1ccccc1)c1ccc2c(c1)N(Cc1ccccc1)CCS2`, the inhibition was 0.6%.

As for `CCOC(=O)c1c(NC(=O)Cn2nc(C(F)(F)F)cc2C)sc2c1CCC2`, the inhibition is 4%.

For `COc1cccc(CNc2nc3cc(-c4csc5ccccc45)sc3c(=O)n2C)c1`, the inhibition is 2.5%.

Consider `COc1ccc(CC(=O)N[C@@H](CCSC)c2nc3ccccc3[nH]2)cc1`, for which the inhibition was -1.3%.

With `CC(=O)c1cccc(OCc2cc(C(=O)NC(C)Cc3cccnc3)no2)c1` (stereo not given), the inhibition is 0%.

Regarding `CC(C)c1ccc(CC(=O)N2CCC2(C)C(=O)NS(=O)(=O)c2ccc(C(C)(C)C)cc2)cc1` (stereo not given), the inhibition is 1.8%.

For `CCCN(C(=O)c1nc2nccc(C)n2n1)c1c(N)n(Cc2ccccc2)c(=O)[nH]c1=O`, the inhibition was -2.3%.

Turning to `CCC(C(=O)NCc1ccc(OC)cc1)n1nc(C)n2c(cc3occc32)c1=O` (stereo not given), the inhibition is 0.5%.

With `O=C(Nc1ccc2ccccc2c1)Nc1ccc2snnc2c1`, the inhibition was 99.8% (active).

`CCC(=O)OCc1c(C(F)(F)F)nn(C)c1Oc1cccc(C(F)(F)F)c1`: the inhibition was 1.5%.

With `CCOc1cccc2c1OC1(CCCCC1)N1N=C(c3cccnc3)CC21` (stereo not given), the inhibition was 0.5%.

Take `COc1ccc(NC(=O)CN(C)C(=O)Cc2coc3cc(C)c(C)cc23)cc1`: the inhibition is -0.3%.

Take `CC(C)c1nc2oc3c(N4CCN(C)CC4)ncnc3c2c2c1CCC2`: the inhibition is -0.5%.

With `C=CCNC(=O)CCCC(=O)NCC=C`, the inhibition was 1.2%.

On to `COc1cc(Br)c(-c2sc(Nc3ccccc3)n[n+]2-c2ccccc2)cc1OC`, for which the inhibition was 1.6%.

Turning to `S=C(NCC1COc2ccccc2O1)Nc1ccc(Br)cc1` (stereo not given), the inhibition was 91.4% (active).

Regarding `O=C(NCCCN1CCOCC1)c1cc(-c2cccc(O)c2)on1`, the inhibition was -0.1%.

Take `Cn1c(=O)c2c(nc(CN3CCOCC3)n2Cc2ccccc2)n(C)c1=O`: the inhibition was 0.1%.

As to `S=C(Nc1ccc(Br)cc1)NC1CCN(Cc2ccccc2)CC1`, the inhibition is 3.1%.

`O=C(OCc1nc2ccccc2[nH]1)C1CCCCC1`: the inhibition was -0.1%.

Consider `O=c1c2ccccc2nc2n1C(CSCc1ccccc1)CS2` (stereo not given), for which the inhibition is 52.1% (active).

Regarding `CCCC(C(=O)OCCN(CC)CC)(c1ccccc1)c1ccccc1`, the inhibition was 85.7% (active).

Turning to `O=C1c2ccccc2[C@@H]2C[C@@H](O)[C@H](Nc3ccccc3Cl)CCN12`, the inhibition was -0.5%.

On to `COC(=O)c1ccc(NC(=O)c2ccccc2NS(=O)(=O)c2ccccc2)cc1`, for which the inhibition is 102% (active).

Regarding `CC(C)Oc1ccc(C(=O)Nc2cc(=O)n(C)c(=O)n2C)cc1`, the inhibition is -1.9%.

On to `Cc1ccc(C2(C(F)(F)F)N=C3Sc4cc(C)cc(C)c4N3C(=O)N2)cc1` (stereo not given), for which the inhibition was 5.4%.

For the molecule `COc1ccc(NC(=O)CN(C)S(=O)(=O)c2ccccc2)cc1OC`, the inhibition is -0.5%.

As to `Cc1ccc(C)c(N2CCN(C(=O)Cn3ncn4cccc4c3=O)CC2)c1`, the inhibition is 0.1%.

With `O=C1CC(c2ccccc2)=NN1c1ccc([N+](=O)[O-])cc1`, the inhibition was 91.3% (active).

With `Cc1cc(C)n2c(NCc3ccccc3)c(CC(C)C)nc2n1`, the inhibition was 0.4%.

Consider `S=C(NCCCc1ccccc1)Nc1ccc(Br)cc1`, for which the inhibition was 85.9% (active).

In the case of `COc1cc(CCC(=O)Nc2ccncc2Cl)cc(OC)c1OC`, the inhibition is 0.5%.

Consider `O=C(OCC(=O)N1CCCCCC1)c1cccc(Cl)c1Cl`, for which the inhibition was 3.6%.

Turning to `CCCCn1c(N)c(N(CCC(C)C)C(=O)COC(=O)c2cccnc2OCC)c(=O)[nH]c1=O`, the inhibition is 0.7%.

As for `O=C(Nc1ccccc1)c1ccccc1Br`, the inhibition is -0.9%.

As for `Cc1ccc(NC(=O)Nc2nnc(-c3ccncc3)s2)cc1`, the inhibition is 77.2% (active).

These data come from PubChem BioAssay AID602449 (Sanford-Burnham Center for Chemical Genomics, 2012).
